Measurements as given in PubChem BioAssay AID720566 (Broad Institute, 2013).
Entries with a potency or affinity are not part of this list. Activity calls are given as the source filed them.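 Rule for the calls: active = in all runs, an absorbance decrease of 25% or more of the average positive control decrease; inconclusive = runs conflict, with both active and inactive results; inactive = all runs inactive, opposite-direction effects included.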

Molecular target: Protein disulfide-isomerase A6 (Homo sapiens) (UniProt Q15084)
Assay: reduced insulin turbidity driven by ERp5 (PDIA6) – biochemical, absorbance 650 nm, cherry-picked samples, dose response (AID 720566);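 note: negative values mean less insulin aggregation so ERp5 inhibition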
Details: Recombinant ERp5 insulin aggregation; series mostly up to 35 µM; activity change, negative = inhibition: at the top concentration

Chain of Protein disulfide-isomerase A6 (Homo sapiens) (Q15084 whole entry, looked up): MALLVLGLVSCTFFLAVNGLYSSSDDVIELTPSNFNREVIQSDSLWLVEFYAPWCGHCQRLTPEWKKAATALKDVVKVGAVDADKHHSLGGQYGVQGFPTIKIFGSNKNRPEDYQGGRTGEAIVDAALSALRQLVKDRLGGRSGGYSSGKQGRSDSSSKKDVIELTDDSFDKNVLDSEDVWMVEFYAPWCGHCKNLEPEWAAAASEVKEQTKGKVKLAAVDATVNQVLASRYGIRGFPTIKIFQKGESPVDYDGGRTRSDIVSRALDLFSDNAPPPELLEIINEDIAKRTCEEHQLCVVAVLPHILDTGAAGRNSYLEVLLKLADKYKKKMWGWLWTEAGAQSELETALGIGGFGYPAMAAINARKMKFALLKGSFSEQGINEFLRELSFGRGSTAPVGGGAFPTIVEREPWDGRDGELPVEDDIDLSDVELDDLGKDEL

Activity change, negative = inhibition, inactive:
Cc1ccc(S(=O)(=O)N(C)C)cc1NC(=O)COC(=O)C1(c2ccccc2)CC1 9.17%
COc1ccc2c3c([nH]c2c1)[C@H](CO)N(C(=O)NC(C)C)CC31CN(C(=O)C2CCCC2)C1 -3.95%
Cc1noc(C)c1NC(=O)Nc1ccc2c(c1)C(=O)N([C@H](C)CO)C[C@@H](C)[C@@H](CN(C)C(=O)Nc1ccc(F)cc1)O2 0.559%
Cc1ccc([C@H]2N[C@]3(CCCN(Cc4ccc(Cl)cc4)C3=O)[C@H]3C(=O)N(C)C(=O)[C@@H]23)cc1 -3.74%
C[C@@H]1CN([C@H](C)CO)C(=O)Cc2cc(NS(=O)(=O)c3ccc(F)cc3)ccc2O[C@@H]1CN(C)S(=O)(=O)c1cn(C)cn1 -5.88%
COCC#Cc1cnc2c(c1)C(=O)N([C@@H](C)CO)C[C@H](C)[C@@H](CN(C)C(=O)NC1CCCC1)O2 -4.34%
CCCC(=O)N1CC2(C1)CN(C(=O)C1CCCCC1)[C@H](CO)c1[nH]c3cc(OC)ccc3c12 3.38%
CCN(CC)S(=O)(=O)c1ccc2c(c1)N(CC(=O)NCCN1CCOCC1)C(=O)CO2 14.4%
C[C@H](CO)N1C[C@H](C)[C@@H](CN(C)S(=O)(=O)c2ccc(Oc3ccccc3)cc2)OCc2cnnn2CCCC1=O 3.54%
C[C@H]1CN([C@@H](C)CO)C(=O)c2cc(-c3cccc(C#N)c3)cnc2O[C@@H]1CN(C)Cc1cncnc1 1.3%
CCCNC(=O)C[C@H]1C[C@H]2c3cc(NS(C)(=O)=O)ccc3O[C@H]2[C@@H](CO)O1 -11.5%
O=C(C[C@@H]1CC[C@@H]2[C@H](COC[C@@H](O)CN2S(=O)(=O)c2ccccc2)O1)NCCN1CCCC1 2.02%
Cc1ccc(S(=O)(=O)C=CS(=O)(=O)c2ccc(C)cc2)cc1 -25.3%
CN(C)C(=O)C[C@H]1C[C@H]2c3cc(NS(C)(=O)=O)ccc3O[C@H]2[C@@H](CO)O1 2.6%
C[C@H]1CN([C@@H](C)CO)C(=O)Cc2cc(NC(=O)Nc3cccc4ccccc34)ccc2O[C@H]1CN(C)C(=O)Nc1cccc2ccccc12 6.33%
COCC#Cc1cnc2c(c1)C(=O)N([C@H](C)CO)C[C@@H](C)[C@H](CN(C)C(=O)NC1CCCC1)O2 -13%
C[C@H](CO)N1C[C@H](C)[C@@H](CN(C)Cc2ccc(C(=O)O)cc2)Oc2ccc(NS(=O)(=O)c3cccs3)cc2CC1=O 3.54%
COc1ccc(S(=O)(=O)Nc2ccc3c(c2)C(=O)N([C@H](C)CO)C[C@H](C)[C@H](CN(C)C(=O)Nc2ccccc2)O3)cc1 -9.35%
COc1ccccc1NS(=O)(=O)c1ccc(C(=O)N2CCN(c3ccccn3)CC2)cc1 -5.32%
C[C@@H]1CN([C@@H](C)CO)C(=O)c2cccc(NS(=O)(=O)c3ccc(F)cc3)c2O[C@H]1CN(C)S(=O)(=O)c1ccccc1 4.47%
C[C@H](CO)N1C[C@H](C)[C@H](CN(C)C(=O)CCC(F)(F)F)OCCCC[C@H](C)Oc2ccc(NS(=O)(=O)c3ccc(Cl)cc3)cc2C1=O 7.45%
COc1ccc(NC(=O)CSc2nnc(NC(=O)C3CC3)s2)cc1OC -1.02%
C[C@@H]1CN([C@@H](C)CO)S(=O)(=O)c2ccc(C#Cc3cccnc3)cc2O[C@H]1CN(C)C(=O)CN(C)C 0.482%
CC(C)C#Cc1ccc2c(c1)O[C@@H](CN(C)C(=O)C1CC1)[C@@H](C)CN([C@@H](C)CO)S2(=O)=O -7.81%
C[C@H](CO)N1C[C@H](C)[C@H](CN(C)S(=O)(=O)c2cn(C)cn2)Oc2ncc(C#Cc3ccccc3)cc2C1=O -0.289%
COc1ccc2c3c([nH]c2c1)[C@H](CO)N(C(=O)C1CCOCC1)CC31CCN(Cc2nccs2)CC1 4.53%
C[C@H]1CN([C@@H](C)CO)C(=O)c2cccc(NC(=O)Nc3cccc4ccccc34)c2O[C@@H]1CN(C)C(=O)Nc1ccc(C(F)(F)F)cc1 2.99%
C[C@@H]1CCCCO[C@@H](CN(C)Cc2ccc(C(=O)Nc3ccccc3N)cc2)[C@@H](C)CN([C@H](C)CO)C(=O)c2cc(NS(=O)(=O)c3cccs3)ccc2O1 10.1%
O=C(C[C@@H]1C[C@H]2c3cc(NC(=O)Nc4ccccc4F)ccc3O[C@H]2[C@H](CO)O1)NCC(F)(F)F 0.289%
C[C@H](CO)N1C[C@H](C)[C@H](CN(C)Cc2cncnc2)Oc2ncc(-c3cccc(C#N)c3)cc2C1=O 1.45%
CN1CCN(C(=O)C[C@@H]2C[C@@H]3c4cc(NC(=O)C5CCOCC5)ccc4O[C@@H]3[C@H](CO)O2)CC1 -0.931%
O=C1[C@@H](c2ccccc2)CC[C@@H]2C=CC[C@H]3CCN1[C@@H]32 -1.07%
COc1ccc2c3c([nH]c2c1)[C@H](CO)N(Cc1ccccc1Cl)CC31CN(C(=O)C2CC2)C1 9.35%
